Results reported in PubChem BioAssay (EPA / NIEHS).
Some structures have more than one record in an assay (separate samples or runs), and their calls can disagree. Activity calls are given as the source filed them. How the source made its calls: active means hit-call score of the fitted dose curve at least 0.9, where 1 is the maximum; inactive means score below 0.9.

The compounds below were run on Forkhead box O1 (FOXO1), FOXO1 (gene 2308) (assay: LTEA_HepaRG_FOXO1: Life Technologies and Expression Analysis (LTEA) Assay for Forkhead box O1 (FOXO1) using HepaRG (AID 2283456)). Conditions: mRNA level, 48 h; actives raise or lower the signal.
Description: LTEA_HepaRG is a cell based, multiplexed-readout assay that uses HepaRG, a human liver cell line, with measurements taken at 48 hours after chemical dosing on a 96-well plate.LTEA_HepaRG_FOXO1 is one of 102 assay component(s) measured in the LTEA HepaRG cell culture assay. It is a marker of Cell proliferation, survival, death.Data from the assay component LTEA_HepaRG_FOXO1 was analyzed into 1 endpoint. This assay endpoint, LTEA_HepaRG_FOXO1, was analyzed with bidirectional fitting relative to DMSO as the negative control and baseline of activity. Using a type of inducible reporter, measures of mRNA induction for gain or loss-of-signal activity can be used to understand regulation of transcription factor activity. To generalize the intended target to other relatable targets, this assay endpoint is annotated to the dna binding intended target family, where the subfamily is forkhead box protein.
A total of 1060 chemcials from the ToxCast library were tested in eight-point concentration-response experiments. Cell culture and cytotoxicity assays were conducted at Thermo Fisher Scientific's Custom Services facility (Madison, WI). A single lot of human HepaRG cells (Thermo Fisher Scientific, Frederick, MD) was used for the cell culture experiments. 96-well format collagen type I coated plates of human HepaRG cells were prepared using established methods. Briefly, cryopreserved HepaRG cells were thawed, plated at a density of approximately 100,000 cells/well in HepaRG Thaw, Plate, and General Purpose media (HPRG770, Thermo Fisher Scientific), and incubated for 48 hours. 0.5% DMSO was selected as vehicle control to balance the requisite need of DMSO in HepaRG cultures to maintain differentiation (for example, baseline metabolism, proportions of hepatocytes vs. cholangiocytes), while enabling further hepatic receptor pathway activation (for example, PXR and CAR) in response to chemical exposure. 48 hours after plating, the culture medium was replaced with HepaRG Serum-Free Incudtion Media. Cells were exposed to each test chemical in duplicate and maintained in CO2 incubators for another 48 hours. Chemical plates were thawed to room temperature and 200x concentrations of treatment groups were prepared. 8-point conentration-reponse curves were made with the highest exposure at 100 uM, followed by half-log dilutions, all in 0.5% DMSO. Each test plate contained variouse controls, induction positive controls (1mM phenobarbital), cytotoxicity positive controls ([…] aflatoxin B1), vehicle controls (0.5% DMSO), and total lysis controls (0.5% DMSO). Cell morphology images were taken using an Essen IncuCyte FLR automated microscope, with six 96-well plates imaged in about 24 minutes. Images were captured and exported and JPEG files. Spent culture media was transfered to black-well plates for the LDH assay, and remaining media was sorted at -80 C for later use. Cells were treated with RLT buffer and frozen until shipped for gene expression analysis. Total RNA was isolated from the cell suspension in 75 uL of Buffer RLT (Qiagen, Germantown, MD 20874) by Quintiles/Expression Analysis (Durham, NC) using a custom isolation procedure. Total RNA from each plate well was transferred to a preamplification plate. Fluidigm's 96.96 Dynamic ArrayTM (Fluidigm, Amsterdam, the Netherlands) technology was used for gene expression analyses by quantitative reverse transcription polymerase chain reaction (qRT-PCR, performed by Quintiles/Expression Analysis, Durham, NC)89. Standard TaqManTM Assays (Applied Biosystems/ThermoFisher Scientific, Foster City, CA) were used to assess the expression of 93 genes selected based on their selectivity and sensitivity to important hepatic receptors known to be modulated by environmental chemicals; importance in human hepatocyte functionality; and hepatotoxicity. […]

| SMILES | outcome | AC50 |
| --- | --- | --- |
| COP(=S)(OC)Oc1nc(Cl)c(Cl)cc1Cl | inactive | – |
| CNC(=S)S | inactive | – |
| CN(C)C(=S)SSC(=S)N(C)C | inactive | – |
| Cc1cc(Cl)ccc1OCC(=O)O | inactive | – |
| Cc1ccc(-c2c(Cl)nc(C#N)n2S(=O)(=O)N(C)C)cc1 | – | 50 µM (active) |
| CCCC1COC(Cn2cncn2)(c2ccc(Cl)cc2Cl)O1 (stereo not given) | – | 76.1 µM (active) |
| CC(C)C1(C)N=C(c2nc3ccccc3cc2C(=O)O)NC1=O (stereo not given) | inactive | – |
| CCCCNC(=O)OCC#CI | inactive | – |
| CCCCNC(=O)n1c(NC(=O)OC)nc2ccccc21 | inactive | – |
| CCCN(CCC)c1c([N+](=O)[O-])cc(S(N)(=O)=O)cc1[N+](=O)[O-] | inactive | 90.2 µM (active) |
| COc1ccc(C(c2ccc(OC)cc2)C(Cl)(Cl)Cl)cc1 | inactive | – |
| CCOC(=O)CC(SP(=S)(OC)OC)C(=O)OCC (stereo not given) | inactive | – |
| COC(=O)C=C(C)OP(=O)(OC)OC | inactive | – |
| COP(N)(=O)SC (stereo not given) | inactive | – |
| C=CCC1=C(C)[C@@H](OC(=O)[C@@H]2[C@@H](C=C(C)C)C2(C)C)CC1=O | inactive | – |
| CS/C(C)=N/OC(=O)N(C)SN(C)C(=O)O/N=C(\C)SC | inactive | – |
| N#Cc1cc(Br)c(O)c(Br)c1 | – | 40 µM (active) |
| O=C(O)COc1nc(Cl)c(Cl)cc1Cl | inactive | – |
| CCNc1nc(Cl)nc(NCC)n1 | inactive | – |
| N#Cc1nn(-c2c(Cl)cc(C(F)(F)F)cc2Cl)c(N)c1S(=O)C(F)(F)F (stereo not given) | – | 87.4 µM (active) |

| SMILES | outcome | AC50 |
| --- | --- | --- |
| CCON=C(CC)C1=C(O)CC(c2c(C)cc(C)cc2C)CC1=O (stereo not given) | inactive | – |
| CC(Oc1ccc(Cl)cc1Cl)C(=O)O (stereo not given) | inactive | – |
| CC1COC(Cn2cncn2)(c2ccc(Oc3ccc(Cl)cc3)cc2Cl)O1 (stereo not given) | – | 30 µM (active) |
| COC(=O)N(OC)c1ccccc1COc1ccn(-c2ccc(Cl)cc2)n1 | – | 50 µM (active) |
| CCCCOC(=O)c1ccccc1C(=O)OCCCC | inactive | – |
| CNC(=O)ON=CC(C)(C)SC | inactive | – |
| CCOc1cc(Oc2ccc(C(F)(F)F)cc2Cl)ccc1[N+](=O)[O-] | inactive | – |
| COc1nc(NC(C)C)nc(NC(C)C)n1 | inactive | – |
| O=C(Nc1ccccc1)Nc1ccnc(Cl)c1 | inactive | – |
| O=C(O)c1nc(Cl)ccc1Cl | inactive | – |
| CCOP(=S)(OCC)SCn1c(=O)oc2cc(Cl)ccc21 | inactive | – |
| CC1=C(C(=O)Nc2ccccc2)SCCO1 | inactive | – |
| CCNc1nc(Cl)nc(NC(C)C)n1 | inactive | – |
| Fc1ccc(Oc2ccnc3cc(Cl)cc(Cl)c23)cc1 | inactive | – |
| CCCCC(CC)COC(=O)c1ccccc1C(=O)OCC(CC)CCCC (stereo not given) | inactive | – |
| COC(=O)c1ccccc1C(=O)OC | inactive | – |
| CCOC(=O)C(Cl)Cc1cc(-n2nc(C)n(C(F)F)c2=O)c(F)cc1Cl (stereo not given) | inactive | – |
| CC(C)(C)c1ccc(CSc2cnn(C(C)(C)C)c(=O)c2Cl)cc1 | – | 2.12 µM (active) |
| C=CCC1=C(C)C(OC(=O)C2C(C=C(C)C)C2(C)C)CC1=O (stereo not given) | inactive | – |
